Data from PubChem BioAssay AID602438 (Sanford-Burnham Center for Chemical Genomics, 2012).
The whole screen tested about 360,000 compounds, of which about 3,100 (0.86%) were called active. The sample holds actives, similar compounds and a random draw of the others, so the mix is not that of the screen. Unmarked numbers belong to inactive results.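 Rule for the calls: active = inhibition or corrected inhibition above about 18%, plus a signal ratio from 0.5 to 1.5 (limit read from the data, passing the limit was not always enough); inactive = the rest.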

Target: Neuropilin-1 (Homo sapiens) (UniProt O14786)
Sequence (O14786 whole entry, looked up): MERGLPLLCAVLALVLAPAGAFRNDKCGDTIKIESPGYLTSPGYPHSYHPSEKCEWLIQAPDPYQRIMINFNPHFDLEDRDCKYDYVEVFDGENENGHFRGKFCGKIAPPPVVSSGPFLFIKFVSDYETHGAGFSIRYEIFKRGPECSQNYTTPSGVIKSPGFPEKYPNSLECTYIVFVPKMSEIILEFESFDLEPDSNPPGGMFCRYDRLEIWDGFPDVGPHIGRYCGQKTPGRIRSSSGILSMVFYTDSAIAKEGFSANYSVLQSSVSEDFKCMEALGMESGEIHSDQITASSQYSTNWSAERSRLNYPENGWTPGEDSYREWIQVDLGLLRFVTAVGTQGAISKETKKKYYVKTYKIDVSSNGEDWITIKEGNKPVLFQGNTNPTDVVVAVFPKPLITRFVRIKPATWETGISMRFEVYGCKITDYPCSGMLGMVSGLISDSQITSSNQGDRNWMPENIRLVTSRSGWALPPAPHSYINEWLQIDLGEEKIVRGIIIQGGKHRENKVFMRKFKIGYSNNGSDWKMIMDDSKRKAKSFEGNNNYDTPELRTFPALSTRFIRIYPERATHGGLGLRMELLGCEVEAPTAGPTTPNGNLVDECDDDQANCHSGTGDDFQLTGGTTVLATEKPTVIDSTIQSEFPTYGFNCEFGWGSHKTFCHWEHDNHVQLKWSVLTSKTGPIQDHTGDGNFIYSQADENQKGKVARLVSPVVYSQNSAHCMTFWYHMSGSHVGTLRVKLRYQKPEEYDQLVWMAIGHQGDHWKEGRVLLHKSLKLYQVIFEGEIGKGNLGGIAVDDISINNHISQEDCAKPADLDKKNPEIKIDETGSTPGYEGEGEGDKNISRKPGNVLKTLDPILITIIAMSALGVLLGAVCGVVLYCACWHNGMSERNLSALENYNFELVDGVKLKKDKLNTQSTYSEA
Assay: modulators of CendR peptide binding to NRP-1, primary screen, biochemical, fluorescence polarization, uHTS (AID 602438)
Settings: FAM-RPARPAR peptide binding to NRP-1, fluorescence polarization; at 25 µM; hits give high values

Row | SMILES | inhibition
1 | O=C1NC[C@@H](c2ccccc2)OC(=O)[C@H](Cc2ccc(F)cc2)CC/C=C/C[C@H]1CC(=O)N(CCO)Cc1ccccc1 | 23.4% (active)
2 | Cc1ccc(Cl)cc1N1CCN(C(=O)c2cccc3c(=O)c(C)c(-c4ccccc4)oc23)CC1 | 31% (active)
3 | C=C(C)C1CC=C(C)/C(=N\NC(=O)CNc2ccccc2OC)C1 (stereo not drawn) | 20.9% (active)
4 | O=C(C[n+]1cc(-c2ccc(Cl)c(Cl)c2)n2c1CCC2)c1cccs1 | -11.8%
5 | COc1ccc(NS(=O)(=O)c2ccc(Oc3c(C#N)cccc3C#N)cc2)cc1 | 6.6%
6 | CN(C)C(=S)N=c1ssc(=S)n1Cc1ccco1 | -2.5%
7 | Cn1c(CCC(=O)Nc2ccccc2F)nnc1SCC(=O)Nc1ccccc1Cl | -3.9%
8 | Cc1nc(N2CCCC2C(=O)O)c2oc3ccccc3c2n1 (stereo not drawn) | 29.6% (active)
9 | O=C(O)CSCc1ccc(C(=O)O)o1 | -7.1%
10 | COc1ccc(CNC(=O)C2CCN(C(=O)c3ccco3)CC2)cc1 | -1%
11 | COc1cccc(/C=N/NC(=O)C(=O)N2CCCC2)c1 | -7.9%
12 | Cc1ccc(Nc2nnc(SC(C)C(=O)NC3CC3)s2)cc1 (stereo not drawn) | -8.1%
13 | O=C(/C=C/c1cccs1)NCc1cccnc1 | -0.9%
14 | COC(C[C@@H](O)C[C@@H](O)[C@H](C)OCc1ccccc1)OC | 17.1%
15 | COc1cccc(C2=CC(=O)C[C@H](c3ccc(OC)c(OC)c3)C2)c1 | -4.1%
16 | Cn1nnnc1NCc1ccc(Cl)c(Cl)c1 | 12.8%
17 | O=C(O)c1ccccc1N=N/C(=N/Nc1cc(S(=O)(=O)O)ccc1O)c1ccccc1 | 41.5% (active)
18 | NC(=O)CSc1nnc(-c2cccc(S(=O)(=O)N3CCOCC3)c2)o1 | -9.5%
19 | Cc1cc(C(=O)COc2ccccc2[N+](=O)[O-])c(C)n1-c1cccc(S(=O)(=O)N2CCOCC2)c1 | -14.8%
20 | CCOC(=O)CCC(NC(=O)c1ccc(CNc2nc3cc(C(F)(F)F)ccc3nc2C(=O)OCC)cc1)C(=O)OCC (stereo not drawn) | -1.5%
21 | CCCNC(=O)COc1coc(CN2CCN(Cc3ccccc3)CC2)cc1=O | 22.7% (active)
22 | CSCCC(NS(=O)(=O)c1ccc(C)cc1)C(=O)N(C)CC(=O)Nc1ccccc1Br (stereo not drawn) | 3.9%
23 | CCOC(=O)C1=CC[C@@H](c2ccccc2)N(S(=O)(=O)c2ccc(C)cc2)[C@H]1c1ccc(CC)cc1 | 11.1%
24 | Cc1n[nH]c(=O)n1-c1ccc(Oc2ccccc2)cc1 | 20%

Row | SMILES | inhibition
25 | Oc1ccc(-c2nncn2-c2ccccc2)cc1 | 2.8%
26 | N#Cc1cccc(CSc2ncnc(N)n2)c1 | 12.4%
27 | Cc1coc2c1c(C)cc1oc(=O)c(CC(=O)NCC(=O)N[C@H](C(=O)O)C(C)C)c(C)c12 | -3.3%
28 | CC(OC(=O)c1cccc(S(=O)(=O)N2CCOCC2)c1)C(=O)NCC1CCCCC1 (stereo not drawn) | 8.2%
29 | CC1=NN(C(=O)c2ccc(Br)cc2)C(O)(c2ccccc2)C1 (stereo not drawn) | -3%
30 | N#Cc1cccc(CN2CCC(=O)N([C@H](CO)c3ccccc3)CC2)c1 | 9.5%
31 | Cc1cc(NS(=O)(=O)c2ccc(NC(=O)C(C)Oc3cccc(C)c3C)cc2)nc(C)n1 (stereo not drawn) | -7.8%
32 | CC1CC(C)(C)n2c(O)c(N=NC(N)=S)c3cccc1c32 (stereo not drawn) | 6.2%
33 | CCC(C(=O)NC1CCCC1)N(C(=O)c1snc(C(N)=O)c1N)c1ccc2c(c1)OCCO2 (stereo not drawn) | 5.9%
34 | COC(=O)c1c(C)[nH]c(C(=O)/C=C/c2ccc(Cl)cc2)c1C | 41% (active)
35 | COC(=O)c1cccc(NC(=O)CSc2nc(C)cc(=O)[nH]2)c1 | -10.7%
36 | COCCNC(=O)c1ccc2c(c1)ncn2-c1ccc(C)c(Cl)c1 | 37.8% (active)
37 | CCOC(=O)N1CCN(CC(=O)Nc2ccc(F)cc2)CC1 | -14.8%
38 | CCOC(=O)CN1CC23C=CC(O2)C(C(=O)Nc2ccc(F)cc2)C3C1=O (stereo not drawn) | -3.4%
39 | COc1ccc(N(CC(=O)NCCSCc2cccc(Cl)c2)S(C)(=O)=O)cc1 | -7.7%
40 | COc1ccc(CN2C(CC(=O)Nc3cccnc3)c3ccc(C(F)(F)F)cc3S2(=O)=O)cc1 (stereo not drawn) | 0.3%
41 | O=C(NCC(O)c1ccc([N+](=O)[O-])cc1)C1CCCCC1 (stereo not drawn) | 11.3%
42 | Cc1ccc2c(c1)C1CN(C)CCC1N2C(=O)c1ccccc1NS(=O)(=O)c1ccc(F)cc1C (stereo not drawn) | 37.9% (active)
43 | Cc1ccc(C)c(OCCC(=O)OCC(=O)NC(=O)NCc2ccccc2)c1 | -19%
44 | CC(CC(=O)C1C(C)C=CCC1(C)C)NNC(N)=O (stereo not drawn) | 12.3%
45 | O=c1nc(NO)ccn1C1CCCO1 (stereo not drawn) | 7.6%
46 | COC(=O)Cc1nc2c(N)nc(N)nc2[nH]c1=O | 26.3% (active)
47 | O=C(Nc1ccccc1C(=O)NCC1CCCO1)c1ccccc1F (stereo not drawn) | 20.7%
48 | CN1c2ccc(C=O)c3c(C=O)ccc(c23)N(C)C1(C)C | 56.9% (active)

Row | SMILES | inhibition
49 | O=C(OCC(=O)N1CCN(c2ccccc2)CC1)c1ccc([N+](=O)[O-])s1 | -3.7%
50 | CCOC(=O)N1CCN(C(=O)Cc2ccc(-n3c(=S)[nH]c4ccccc4c3=O)cc2)CC1 | 2.6%
51 | C[C@@H]1ON(C)[C@H]2C[C@H]3c4cc(N5CCN(C)CC5)ccc4CCN3C(=O)[C@@H]12 | 4.7%
52 | Cc1cccc(N(C(=O)c2ccc(CN3CCOCC3)o2)C(C(=O)NC2CCCCC2)c2ccc(F)cc2)c1 (stereo not drawn) | -7.1%
53 | CCCc1ccc(S(=O)(=O)N2CCN(C(=O)c3cc(C)on3)CC2)cc1 | 1.7%
54 | NS(=O)(=O)c1ccc(CCNC(=O)c2nc(CS(=O)(=O)c3ccc(Cl)cc3)no2)cc1 | -1.3%
55 | CC1(C)CC(=O)CC2(C1)NCC(c1ccccc1Cl)c1c2[nH]c2ccccc12 (stereo not drawn) | -3.3%
56 | COc1cccc(CNC(=O)C2CCN(S(=O)(=O)c3cccc4cccnc34)CC2)c1 | -3%
57 | O=C(CSc1nnc(-c2cnccn2)n1Cc1ccco1)c1ccc(Cl)c(Cl)c1 | 3.3%
58 | O=C(c1ccc(F)cc1)C1CCN(Cc2cn[nH]c2-c2ccccc2)CC1 | -10.4%
59 | O=C(CSc1nnc2n1CCCN2)c1ccccc1 | -7.7%
60 | O=C1CCC/C=C/C[C@@H](CC(=O)N(CCO)Cc2ccccc2)C(=O)NC[C@H](c2ccccc2)O1 | 4.9%
61 | C/C(N)=C(\C#N)C(=O)NCCc1ccccn1 | -1.8%
62 | CCCCN(C)CCNC(=O)C1CCCN(S(=O)(=O)c2cccc3nsnc23)C1 (stereo not drawn) | -1.2%
63 | CCCc1ccc(OCc2ccc(C(=O)N/N=C/c3cccc([N+](=O)[O-])c3)o2)c(OC)c1 | -4.8%
64 | Cn1c(N)c(C(=O)COC(=O)/C=C/c2cccc(C(F)(F)F)c2)c(=O)n(C)c1=O | 4.9%
65 | CCOC(=O)c1ccc2[nH]c3c(c2c1)CCCC3NC=O (stereo not drawn) | -0.5%
66 | Nc1nc2c(Br)ccc(Br)c2cc1C(=O)NCCc1ccccc1 | 6.1%
67 | COc1cc(OC)cc(C(=O)NC(C(=O)N2CCC2)C(C)C)c1 (stereo not drawn) | -2.9%
68 | CCc1ccnc(NC(=O)Nc2ccc(OCc3ccccc3)cc2)c1 | 2.7%
69 | CC1(C(=O)NCc2ccc3c(c2)OCO3)CCN1C(=O)Cc1cccs1 (stereo not drawn) | 3%
70 | O=P(c1cccs1)(c1cccs1)c1cccs1 | 6.4%
71 | CCOC(=O)[C@@H]1[C@H]2COc3cc(OC)ccc3[C@@H]2N2C(=O)N(c3cccc(C)c3)C(=O)[C@@]12C | 4.4%
72 | COC(C[C@@H](O)[C@H](C)[C@H](O)COCc1ccccc1)OC | 18.6% (active)

Row | SMILES | inhibition
73 | CCOc1c2ccc(C(=O)NC3CCCc4ccccc43)cc2nn1CC (stereo not drawn) | 22.9% (active)
74 | CC(OC(=O)c1cccnc1Cl)C(=O)NC1CCCCC1 (stereo not drawn) | 0.1%
75 | CCc1ccc(Nc2n[n+](-c3ccccc3)c(-c3cccc(Cl)c3Cl)s2)cc1 | 7.2%
76 | CC(C)Sc1nc(N)nc2c1ncn2C1OC(CO)C(O)C1O (stereo not drawn) | -1.6%
77 | COc1cc(/C=N\NC(=O)CNC(=O)c2cccc([N+](=O)[O-])c2)ccc1O | 21.9% (active)
78 | Cc1ccc2c(c1)C1C[N+](C)(CC(=O)c3ccccc3)CCC1N2C(=O)c1ccccc1Cl (stereo not drawn) | 5.2%
79 | NC(=O)COc1ccccc1C(=O)NC12CC3CC(CC(C3)C1)C2 | -2.6%
80 | O=C(CCNC(=O)C1CCN(S(=O)(=O)c2ccccc2)CC1)NC1CC1 | -0.4%
81 | CC(=O)NC(CC(=O)Nc1nc(-c2ccccc2)c(C(C)=O)s1)c1ccccc1 (stereo not drawn) | -4.6%
82 | O=C(COC(=O)c1cccnc1Cl)NC12CC3CC(CC(C3)C1)C2 | 8%
83 | Cc1ccc(S(=O)(=O)NNC(=O)Nc2cccc3ccccc23)cc1 | 1.8%
84 | Cc1ccc(S(=O)(=O)NNC(=O)/C=C/c2cccc(F)c2)cc1 | 20.7% (active)
85 | CC(=O)Cn1ncc(N2CCOCC2)c(Br)c1=O | -5.8%
86 | Cc1ccccc1-c1nnc(SCC(=O)NCc2ccc3c(c2)OCO3)n1C | 38.3% (active)
87 | Cc1ccc(-c2ccc(C3=CC(=O)CC(C)(C)C3=O)cc2)cc1 | 4.5%
88 | COCCNC(=O)C1CCCN(Cc2ccccc2Cl)CC1 (stereo not drawn) | 2%
89 | COC(=O)c1cc(NC(=O)CN2CCC(C(N)=O)(N3CCCCC3)CC2)cc(C(=O)OC)c1 | 20.2% (active)
90 | O=S(=O)(c1ccccc1)c1nc(-c2ccccc2)oc1NCCCN1CCOCC1 | 28.7% (active)
91 | COCC(=O)Nc1cc(C(=O)OC)cc(C(=O)OC)c1 | 5.2%
92 | CCOc1ccc(N(CC(=O)NCCOc2ccccc2OC)S(=O)(=O)c2ccccc2)cc1 | -4.4%
93 | O=C(O)C1CCN(c2ccc([N+](=O)[O-])cc2[N+](=O)[O-])CC1 | 27.4% (active)
